Reference: PubChem BioAssay (Tox21)
Inconclusive results are not listed. Activity calls are given as the source filed them. Unless noted, calls come from the whole dose curve; as a rule, active = well fitted curve in the direction sought with a large enough effect in the repeat runs; inconclusive = weak or mixed curves; inactive = no such curve, though single readings can be large; an effect the other way counts as inactive or inconclusive.

Key:
[1] = qHTS assay to identify small molecule agonists of the peroxisome proliferator-activated receptor delta (PPARd) signaling pathway - cell viability counter screen (AID 743211); note: nearly all actives have a fitted effect of over 55% in size
In short: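 PPARd-bla HEK293H cells (3000/well) were pre-incubated 5 h at 37 C, then exposed to compound for 17 h at 37 C. After 2 h with LiveBLAzer substrate, CellTiter-Glo was added to the same wells; luminescence read after 30 min at room temperature.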

[2] = molecular target: Peroxisome proliferator-activated receptor delta (Homo sapiens) (UniProt Q03181); test: qHTS assay to identify small molecule agonists of the peroxisome proliferator-activated receptor delta (PPARd) signaling pathway (AID 743212; calls by dose curve)
In short: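 HEK293H UAS-bla reporter cells, human PPARd system; compounds delivered in DMSO after 5 h plating, then at 37 C. Beta-lactamase FRET read, 2 h RT substrate step.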

[3] = qHTS assay to identify small molecule antagonists of the peroxisome proliferator-activated receptor delta (PPARd) signaling pathway - cell viability counter screen (AID 743213); note: nearly all actives have a fitted effect of over 50% in size
In short: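 Same-well viability: cells pre-incubated 5 h, dosed with compound plus 300 nM L165041, kept 17 h at 37 C, FRET substrate 2 h RT, then CellTiter-Glo 30 min RT and luminescence.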

[4] = molecular target: Peroxisome proliferator-activated receptor delta (Homo sapiens) (UniProt Q03181); test: qHTS assay to identify small molecule antagonists of the peroxisome proliferator-activated receptor delta (PPARd) signaling pathway (AID 743215; active = well fitted inhibition curve with a large enough effect in the signal ratio in the repeat runs, not every such curve was filed as active; the % refers to the signal ratio;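 note: cells stimulated with agonist L165041 at 300 nM final during compound exposure; series mostly up to about 62 µM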)
In short: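 Read-out is beta-lactamase FRET fluorescence, measured 2 h after substrate addition at room temperature. Beforehand, UAS-bla HEK293H cells carrying the PPARd reporter were exposed to compounds with L165041 at 300 nM final for 17 h at 37 C.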

[5] = qHTS assay to identify small molecule agonists of the farnesoid-X-receptor (FXR) signaling pathway - cell viability counter screen (AID 743218); note: nearly all actives have a fitted effect of over 45% in size
In short: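 HEK 293T FXR-bla cells; 5 h pre-incubation, 16 h compound exposure at 37 C; LiveBLAzer substrate 2 h RT, then CellTiter-Glo 30 min RT, luminescence.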

[6] = qHTS assay to identify small molecule antagonists of the farnesoid-X-receptor (FXR) signaling pathway - cell viability counter screen (AID 743221; active = well fitted cell-killing curve with a large enough effect in the repeat runs, not every such curve was filed as active; note: nearly all actives have a fitted effect of over 50% in size)
In short: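 GeneBLAzer FXR-UAS-bla HEK 293T cells, compound plus chenodeoxycholic acid (50 uM final), 16 h at 37 C. CellTiter-Glo added to the same wells after the beta-lactamase read; luminescence read after 30 min at room temperature as viability.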

[7] = molecular target: Vitamin D3 receptor (Homo sapiens) (UniProt P11473); test: qHTS assay to identify small molecule agonists of the vitamin D receptor (VDR) signaling pathway (AID 743222; calls by dose curve)
In short: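 VDR-bla cells, 2,000/well; 4 h preincubation 37C; cpd (DMSO) 16 h; LiveBLAzer B/G substrate 2 h RT; fluorescence intensity read.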

[8] = molecular target: Vitamin D3 receptor (Homo sapiens) (UniProt P11473); test: qHTS assay to identify small molecule antagonists of the vitamin D receptor (VDR) signaling pathway (AID 743223; active = well fitted inhibition curve with a large enough effect in the signal ratio in the repeat runs, not every such curve was filed as active; the % refers to the signal ratio)
In short: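 VDR-bla cells were treated with compound plus 3 nM final 1alpha,25-dihydroxyvitamin D3 for 16 h at 37C. Beta-lactamase reporter read by B/G FRET substrate fluorescence after 2 h at room temperature. qHTS format.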

[9] = qHTS assay to identify small molecule agonists of the vitamin D receptor (VDR) signaling pathway - cell viability counter screen (AID 743224); note: series mostly up to about 63 µM; nearly all actives have a fitted effect of over 50% in size
In short: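 Luminescence from CellTiter-Glo, read after 30 min at room temperature, reports viability of VDR-bla cells treated with compounds for 16 h at 37C in the wells used for the beta-lactamase FRET read.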

[10] = qHTS assay to identify small molecule antagonists of the vitamin D receptor (VDR) signaling pathway - cell viability counter screen (AID 743225); note: nearly all actives have a fitted effect of over 50% in size
In short: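 VDR-UAS-bla HEK 293T cells were plated and incubated 4 h at 37C, then dosed with compound plus 3 nM (final) 1-alpha,25-dihydroxyvitamin D3 for 16 h. After the 2 h beta-lactamase read, viability in the same wells was read as CellTiter-Glo luminescence after 30 min at room temperature.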

[11] = qHTS assay to identify small molecule agonists of the NFkB signaling pathway (AID 1159509; active = well fitted curve in the direction sought with a large enough effect in the signal ratio in the repeat runs, not every such curve was filed as active; the % refers to the signal ratio; note: series mostly up to about 61 µM)
In short: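 After overnight attachment, reporter cells received test compounds, DMSO or positive controls and were incubated 5 hr at 37 C. FRET substrate was then added for 1.5 hr at room temperature before dual-emission fluorescence reading.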

[12] = qHTS assay to identify small molecule agonists of the NFkB signaling pathway - cell viability counter screen (AID 1159515; calls by dose curve; note: series mostly up to about 61 µM; nearly all actives have a fitted effect of over 55% in size)
In short: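 Luminescence from CellTiter-Glo (30 min, room temperature) gives viability, measured in the same wells as the beta-lactamase reporter read. Cells were NFkB-bla ME-180, 2,000 per well, treated 5 hr with compounds.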

[13] = qHTS assay to identify small molecule agonists of the endoplasmic reticulum stress response signaling pathway - cell viability counter screen (AID 1159517; calls by dose curve)
In short: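 Cells, HeLa ESRE-bla; density, 1,500/well; dosing, 5 hr at 37 C, 5% CO2; readout, CellTiter-Glo luminescence after 30 min RT.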

[14] = qHTS assay to identify small molecule antagonists of the retinoid-related orphan receptor gamma (ROR-gamma) signaling pathway - cell viability counter screen (AID 1159520); note: nearly all actives have a fitted effect of over 50% in size
In short: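 Cytotoxicity was read from cellular ATP (CellTiter-Glo luminescence) after 16 hr at 37 C with 1 uM doxycycline induction. The inducer was added 2 hr after compound transfer to Tet-on ROR gamma CHO cells.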

[15] = molecular target: Nuclear receptor ROR-gamma (Homo sapiens) (UniProt P51449); test: qHTS assay to identify small molecule antagonists of the retinoid-related orphan receptor gamma (ROR-gamma) signaling pathway (AID 1159521)
In short: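 Tet-on ROR-gamma CHO cells with ROR response element-luciferase reporter; compounds added 2 hr before 1 uM doxycycline induction, then 16 hr at 37 C. Antagonism scored as decreased ONE-Glo luminescence.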

[16] = qHTS assay to identify small molecule agonists of the AP-1 signaling pathway - cell viability counter screen (AID 1159525; calls by dose curve; note: nearly all actives have a fitted effect of over 55% in size)
In short: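 Luminescent ATP readout (Cell Titer Glo, 30 min RT), normalised to DMSO and tetra n-octyl ammonium bromide controls. Cells were ME-180 AP-1-bla in 0.5% dialyzed FBS Opti-MEM, with a 5 h, 37 °C compound exposure.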

[17] = qHTS assay to identify small molecule agonists of the AP-1 signaling pathway (AID 1159526; calls by dose curve)
[18] = molecular target: Bile acid receptor (Homo sapiens) (UniProt Q96RI1); test: qHTS assay to identify small molecule antagonists of the farnesoid-X-receptor (FXR) signaling pathway (AID 743217; active = well fitted inhibition curve with a large enough effect in the signal ratio in the repeat runs, not every such curve was filed as active; the % refers to the signal ratio)
In short: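 HEK 293T FXR-UAS-bla, 5000 cells/well; compound + CDCA 50 uM final; 16 h, 37 °C; B/G FRET substrate 2 h RT; fluorescence.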

[19] = molecular target: Bile acid receptor (Homo sapiens) (UniProt Q96RI1); test: qHTS assay to identify small molecule agonists of the farnesoid-X-receptor (FXR) signaling pathway (AID 743220; active = well fitted activation curve with a large enough effect in the signal ratio in the repeat runs, not every such curve was filed as active; the % refers to the signal ratio)
In short: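 Beta-lactamase reporter under UAS control in GeneBLAzer FXR HEK 293T cells (5000/well) measured with LiveBLAzer FRET substrate after 2 h at room temperature. Compound exposure lasted 16 h at 37C.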

[20] = qHTS assay to identify small molecule agonists of the endoplasmic reticulum stress response signaling pathway (AID 1159516; active = well fitted activation curve with a large enough effect in the signal ratio in the repeat runs, not every such curve was filed as active; the % refers to the signal ratio)
In short: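 Read-out is beta-lactamase cleavage of a FRET substrate (405 nm excitation; 460 and 530 nm emissions) in ESRE-bla HeLa cells after a 5 hr compound exposure at 37 C. Substrate incubation ran 2 hr at room temperature.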

Measured: outcome

Vitamin D3 receptor (Homo sapiens), sequence (P11473 whole entry, looked up): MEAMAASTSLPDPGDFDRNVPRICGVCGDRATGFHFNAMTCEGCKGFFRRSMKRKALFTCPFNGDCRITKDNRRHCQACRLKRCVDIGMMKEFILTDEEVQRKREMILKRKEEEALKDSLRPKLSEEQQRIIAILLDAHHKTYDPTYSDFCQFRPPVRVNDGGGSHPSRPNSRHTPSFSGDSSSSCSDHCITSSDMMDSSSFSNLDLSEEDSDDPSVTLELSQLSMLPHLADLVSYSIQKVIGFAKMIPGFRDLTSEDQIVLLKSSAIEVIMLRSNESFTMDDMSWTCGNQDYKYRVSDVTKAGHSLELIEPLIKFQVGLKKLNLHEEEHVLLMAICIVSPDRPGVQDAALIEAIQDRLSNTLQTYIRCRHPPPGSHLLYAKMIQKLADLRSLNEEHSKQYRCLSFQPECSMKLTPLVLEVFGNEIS
Bile acid receptor (Homo sapiens), sequence (Q96RI1 whole entry, looked up): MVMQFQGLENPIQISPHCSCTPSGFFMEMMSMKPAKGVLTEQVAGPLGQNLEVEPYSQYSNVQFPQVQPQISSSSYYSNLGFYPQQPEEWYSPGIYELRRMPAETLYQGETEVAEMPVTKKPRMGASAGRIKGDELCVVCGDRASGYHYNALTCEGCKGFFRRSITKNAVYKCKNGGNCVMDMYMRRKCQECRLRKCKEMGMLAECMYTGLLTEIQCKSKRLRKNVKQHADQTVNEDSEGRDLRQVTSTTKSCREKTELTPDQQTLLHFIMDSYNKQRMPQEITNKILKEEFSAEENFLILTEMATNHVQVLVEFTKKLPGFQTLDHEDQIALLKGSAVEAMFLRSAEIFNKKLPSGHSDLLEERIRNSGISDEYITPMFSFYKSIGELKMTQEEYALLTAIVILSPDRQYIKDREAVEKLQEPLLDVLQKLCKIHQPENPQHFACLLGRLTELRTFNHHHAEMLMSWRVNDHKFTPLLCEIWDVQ
Peroxisome proliferator-activated receptor delta (Homo sapiens), sequence (Q03181 whole entry, looked up): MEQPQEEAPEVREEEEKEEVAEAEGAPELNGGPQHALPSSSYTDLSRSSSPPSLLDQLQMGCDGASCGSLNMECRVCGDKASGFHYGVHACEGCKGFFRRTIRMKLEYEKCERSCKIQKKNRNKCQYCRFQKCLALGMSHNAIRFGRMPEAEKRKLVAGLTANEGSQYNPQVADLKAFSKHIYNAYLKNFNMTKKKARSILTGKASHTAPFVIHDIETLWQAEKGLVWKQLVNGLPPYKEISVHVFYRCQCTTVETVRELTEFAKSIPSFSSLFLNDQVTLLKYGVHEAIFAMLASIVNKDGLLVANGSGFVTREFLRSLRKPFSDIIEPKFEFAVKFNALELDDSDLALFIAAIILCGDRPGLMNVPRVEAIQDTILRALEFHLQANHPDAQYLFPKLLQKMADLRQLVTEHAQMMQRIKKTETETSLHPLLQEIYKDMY

O=[N+]([O-])c1c(Cl)cc(Cl)cc1Cl
not listed: [18] | [19] | [20]
inactive: all other assays above

CN(C)CCCCl
not listed: [3] | [4] | [6] | [8] | [20]
inactive: all other assays above

CCCSSCCC
not listed: [18] | [19] | [20]
inactive: all other assays above

CCC(C)OC(C)CC (stereo unspecified)
not listed: [3] | [8] | [18] | [19] | [20]
inactive: all other assays above

CCC/C=C(\C=O)CC
not listed: [4] | [8] | [10] | [18] | [19] | [20]
inactive: all other assays above

COS(=O)(=O)O
not listed: [2] | [4] | [18] | [20]
inactive: all other assays above

CC(N)CCCC(C)(C)O (stereo unspecified)
not listed: [1] | [18] | [19] | [20]
inactive: all other assays above

COc1cc(OC)nc(O[C@H](C(=O)O)C(OC)(c2ccccc2)c2ccccc2)n1
not listed: [2] | [4] | [6] | [18] | [19] | [20]
inactive: all other assays above

c1ccc2cnccc2c1
not listed: [4] | [6] | [8] | [18] | [19] | [20]
inactive: all other assays above

C[C@]12CCC(=O)C=C1CC[C@H]1[C@@H]3CC[C@](O)(C(=O)CO)[C@@]3(C)C[C@H](O)[C@@]12F
not listed: [5] | [20]
inactive: all other assays above

CC(=O)C1C(=O)C=C(C)OC1=O (stereo unspecified)
not listed: [4] | [11]
inactive: all other assays above

COC(=O)CCCCC(=O)O
not listed: [5] | [7] | [8] | [18] | [19] | [20]
inactive: all other assays above

CN(C)C(C)(C)CO
not listed: [1] | [20]
inactive: all other assays above

O=C(CCCCC(=O)Nc1c(I)cc(I)c(C(=O)O)c1I)Nc1c(I)cc(I)c(C(=O)O)c1I
not listed: [8] | [18] | [19] | [20]
inactive: all other assays above

OCC1(CO)COCOC1
not listed: [1] | [3] | [6] | [7] | [8] | [20]
inactive: all other assays above

C/C(=C1\CCOC(=O)S1)N(C=O)Cc1cnc(C)nc1N
not listed: [1] | [5] | [10] | [20]
inactive: all other assays above

CC(=O)OCC(=O)Nc1cc(C#N)cc(NC(=O)COC(C)=O)c1Cl
not listed: [2] | [3] | [4] | [18] | [19] | [20]
inactive: all other assays above
